Assay results from PubChem BioAssay (NCATS).
Results filed as inconclusive are left out. Active and inactive are the calls of the source. Calls come from the whole dose curve; as a rule, active = well fitted inhibition curve with a large enough effect; inconclusive = small, poorly fitted or top-dose-only effect; inactive = flat fitted curve, though single readings scatter.

Each compound was assayed against Glutathione peroxidase 1 (Homo sapiens) (UniProt P07203) (assay: Primary qHTS Assay for Inhibitors of Recombinant Selenoprotein Glutathione Peroxidase 1 (GPX1) (AID 1845191)). Conditions: recombinant GPX1, GR-coupled NADPH fluorescence, 15 min; series mostly up to 48.8 µM; activity, negative = inhibition: at the top concentration.
How it was run: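 10 nM GPX1 + cpd, 30 min RT; start w/ 1 mM GSH, 0.5 mM cumene hydroperoxide, 0.5 mM NADPH, 100 nM GR, 0.01% BSA; buffer 50 mM Tris-HCl pH 7.5, 2 mM EDTA, 150 mM NaCl; Fl 340/450, 0 & 15 min.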
% is set by controls: 0 for no effect and ±100 for the full control effect; potency is the fitted concentration of half-maximal effect.
Note: nearly all actives have a fitted effect of over 65% in size.

Glutathione peroxidase 1 (Homo sapiens), sequence (P07203 whole entry, looked up): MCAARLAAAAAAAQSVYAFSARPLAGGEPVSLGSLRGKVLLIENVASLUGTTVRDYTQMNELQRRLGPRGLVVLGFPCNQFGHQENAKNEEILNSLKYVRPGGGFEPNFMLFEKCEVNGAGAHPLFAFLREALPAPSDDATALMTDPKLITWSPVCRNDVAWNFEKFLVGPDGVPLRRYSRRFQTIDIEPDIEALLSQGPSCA

SMILES | activity, negative = inhibition | Potency | outcome
COC(=O)[C@H]1[C@H]2C[C@@H]3c4[nH]c5ccccc5c4CCN3C[C@H]2C[C@@H](OC(=O)c2cc(OC)c(OC)c(OC)c2)[C@@H]1OC | -24.2% (inactive) | – | –
CN(C)c1cccc(-c2c3c(=O)n(-c4ccccc4Cl)[nH]c3cc(=O)n2C)c1 | -0.817% (inactive) | – | –
NCc1c[nH]c(=S)n1C1CCc2c(F)cc(F)cc2C1 (stereo unspecified) | – | 22.7 µM (active) | –
Clc1cc(Cl)c(OCC#CI)cc1Cl | – | – | inactive
COc1ccc2cc(OCC3(C(=O)O)CN(C(=O)c4ccc(F)cc4)C3)ccc2c1 | – | – | inactive
CC(=O)N[C@H]1CCN(c2ccc(C3=NOC(CN[S+](=O)([O-])C(C)C)C3)cc2F)C1 (stereo partly specified) | -14.7% (inactive) | – | –
O=C(O)c1cc(O)c2c(c1)[O][Bi][O]2 | – | – | inactive [at 0.4 µM]
CCOc1ccc2c(c1)C(C)=CC(C)(C)N2 | -5.83% [at 98.3 µM] (inactive) | – | –
CCCCC(=O)OCC(=O)[C@]1(O)Cc2c(O)c3c(c(O)c2[C@@H](O[C@H]2C[C@H](NC(=O)C(F)(F)F)[C@H](O)[C@H](C)O2)C1)C(=O)c1c(OC)cccc1C3=O | – | inactive | –
CC(C)(C)C(=O)OCOC(=O)[C@@H]1N2C(=O)[C@@H](N=CN3CCCCCC3)[C@H]2SC1(C)C | – | – | inactive
C[C@H]1[C@H](C)CC[C@]2(C(=O)O)CC[C@]3(C)C(=CC[C@@H]4[C@@]5(C)C[C@@H](O)[C@H](O)[C@@](C)(CO)[C@@H]5CC[C@]43C)[C@H]12 | – | – | inactive
CCN(CC)Cc1cc(Nc2ccnc3cc(Cl)ccc23)ccc1O | – | – | inactive
C/C=C/C=C/C=C/C(=O)O[C@@H]1C=C(CO)C(O)(C(=O)O)[C@@]2(C)CCCC(C)(C)[C@H]12 (stereo partly specified) | – | – | inactive [at 27.7 µM]
CC1(C)C(C=C(Cl)Cl)C1C(=O)OCc1cccc(Oc2ccccc2)c1 (stereo unspecified) | -3.84% (inactive) | – | –
C=C1CC[C@@H]2[C@](C)(CO)[C@H](O)CC[C@@]2(C)[C@@H]1C/C=C1/C(=O)OC[C@H]1O | 3.34% (inactive) | – | –
NC(=O)c1cccc(-c2cc(O)cc(OC(=O)NC3CCCCC3)c2)c1 | – | – | inactive [at 27.7 µM]
CCCCCCCCCCCC[n+]1ccc2ccccc2c1 | -15.1% (inactive) | – | –
CC(C)N=c1cc2n(-c3ccc(Cl)cc3)c3ccccc3nc-2cc1Nc1ccc(Cl)cc1 | -4.76% (inactive) | – | –

SMILES | activity, negative = inhibition | Potency | outcome
O=CCCCC=O | – | – | inactive
CC[N+](C)(C)Cc1ccccc1Br | -7.53% (inactive) | – | –
CO[C@H](C(=O)[C@@H](O)[C@@H](C)O)C1Cc2cc3cc(O[C@H]4C[C@@H](O[C@H]5C[C@@H](O)[C@H](O)[C@@H](C)O5)[C@@H](O)[C@@H](C)O4)c(C)c(O)c3c(O)c2C(=O)[C@H]1O[C@H]1C[C@@H](O[C@H]2C[C@@H](O[C@H]3C[C@](C)(O)[C@H](O)[C@@H](C)O3)[C@H](O)[C@@H](C)O2)[C@H](O)[C@@H](C)O1 (stereo partly specified) | 4.52% (inactive) | – | –
COCC(=O)Nc1cc(Sc2ccccc2)ccc1N=C(NC(=O)OC)NC(=O)OC | -20.1% (inactive) | – | –
COC(F)(F)C(Cl)Cl | – | – | inactive
COC(=O)C1=C(C#N)NC(C)=C(C(=O)OC(C)C)C1c1cccc([N+](=O)[O-])c1 (stereo unspecified) | -12.6% (inactive) | – | –
C#C[C@]1(O)CC[C@H]2[C@@H]3CCC4=C/C(=N/O)CC[C@@H]4[C@H]3CC[C@@]21CC | -18.2% (inactive) | – | –
C[C@@H]1CCN(C(=O)CC#N)C[C@@H]1N(C)c1ncnc2[nH]ccc12 | – | inactive | –
COc1cccc(-c2ccc([C@@H](Oc3cc(-c4ccc(C[C@H](N)C(=O)O)cc4)nc(N)n3)C(F)(F)F)cc2)c1 | – | – | inactive
CC(Cc1ccc(O)c(O)c1)C(C)Cc1ccc(O)c(O)c1 (stereo unspecified) | -13.2% (inactive) | – | –
Nc1ncnc2c1ncn2[C@@H]1O[C@H](COP(=O)(O)OP(=O)(O)OP(=O)(O)O)[C@@H](O)[C@H]1O | – | – | inactive [at 0.4 µM]
Cc1cc(C(=O)NNCc2ccccc2)no1 | – | – | inactive [at 98.3 µM]
CC(C)C(=O)c1cn(CC(=O)COc2ccc(Oc3ccccc3)cc2)c2ccc(C(=O)O)cc12 | -24.1% (inactive) | – | –
CCCCCCCCCCCCCC[n+]1ccc(C)cc1 | -27.5% (inactive) | – | –
CC(C)C(=O)OCC(=O)[C@@]12O[C@H](C3CCCCC3)O[C@@H]1C[C@H]1[C@@H]3CCC4=CC(=O)C=C[C@]4(C)[C@H]3[C@@H](O)C[C@@]12C | – | – | inactive
C[C@H](CCC(=O)O)[C@H]1CC[C@H]2[C@@H]3[C@H](O)C[C@@H]4C[C@H](O)CC[C@]4(C)[C@H]3CC[C@]12C | – | – | inactive
COC(=O)CCC(=O)CN | 2.96% (inactive) | – | –

What follows are compounds tested against Phospholipid hydroperoxide glutathione peroxidase GPX4 (Homo sapiens) (UniProt P36969) (assay: Primary qHTS Assay for Inhibitors of Recombinant Selenoprotein Glutathione Peroxidase 4 (GPX4) (AID 1845192)). Conditions: recombinant GPX4, GR-coupled NADPH fluorescence, 15 min; series mostly up to 50 µM; activity change, negative = inhibition: at the top concentration.
How it was run: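 NADPH consumption, followed by fluorescence at 340/450 nm between 0 and 15 min, reports GPX4 activity via coupled glutathione reductase (100 nM). Enzyme 200 nM was pre-exposed to compound 30 min; 0.5 mM cumene hydroperoxide and 1 mM GSH served as substrates.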

Phospholipid hydroperoxide glutathione peroxidase GPX4 (Homo sapiens), sequence (P36969 whole entry, looked up): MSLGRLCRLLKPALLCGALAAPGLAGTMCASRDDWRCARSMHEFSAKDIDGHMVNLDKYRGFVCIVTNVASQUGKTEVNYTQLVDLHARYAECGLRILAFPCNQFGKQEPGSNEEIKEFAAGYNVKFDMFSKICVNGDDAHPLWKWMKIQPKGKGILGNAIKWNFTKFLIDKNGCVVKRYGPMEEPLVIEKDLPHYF

SMILES | Potency | activity change, negative = inhibition | outcome
COC(=O)[C@H]1[C@H]2C[C@@H]3c4[nH]c5ccccc5c4CCN3C[C@H]2C[C@@H](OC(=O)c2cc(OC)c(OC)c(OC)c2)[C@@H]1OC | 17.8 µM (active) | – | –
Clc1cc(Cl)c(OCC#CI)cc1Cl | – | -0.691% (inactive) | –
Cc1ccc2c(c1)C=Cc1cc(C)ccc1C2c1cn(Cc2ccc(C(=O)Nc3nn[nH]n3)o2)c(=O)[nH]c1=S | – | -31.5% (inactive) | –
O=C(O)c1cc(O)c2c(c1)[O][Bi][O]2 | – | – | inactive [at 0.409 µM]
CCOc1ccc2c(c1)C(C)=CC(C)(C)N2 | 31.6 µM (active) | – | –
CCCCC(=O)OCC(=O)[C@]1(O)Cc2c(O)c3c(c(O)c2[C@@H](O[C@H]2C[C@H](NC(=O)C(F)(F)F)[C@H](O)[C@H](C)O2)C1)C(=O)c1c(OC)cccc1C3=O | inactive | – | –
CC(C)(C)C(=O)OCOC(=O)[C@@H]1N2C(=O)[C@@H](N=CN3CCCCCC3)[C@H]2SC1(C)C | – | – | inactive
CCN(CC)Cc1cc(Nc2ccnc3cc(Cl)ccc23)ccc1O | – | – | inactive
CCOC(=O)[C@H](CCc1ccccc1)N[C@@H](C)C(=O)N1C2CCCCC2C[C@H]1C(=O)O (stereo partly specified) | – | 1.4% (inactive) | –
CC1(C)C(C=C(Cl)Cl)C1C(=O)OCc1cccc(Oc2ccccc2)c1 (stereo unspecified) | – | -8.62% (inactive) | –
C=C1CC[C@@H]2[C@](C)(CO)[C@H](O)CC[C@@]2(C)[C@@H]1C/C=C1/C(=O)OC[C@H]1O | – | -18.8% (inactive) | –
CCCCCCCCCCCC[n+]1ccc2ccccc2c1 | – | -5.18% (inactive) | –
CC(C)N=c1cc2n(-c3ccc(Cl)cc3)c3ccccc3nc-2cc1Nc1ccc(Cl)cc1 | – | -1.16% (inactive) | –
O=CCCCC=O | – | – | inactive
CC[N+](C)(C)Cc1ccccc1Br | – | -12.3% (inactive) | –
COC(F)(F)C(Cl)Cl | – | – | inactive
COC(=O)C1=C(C#N)NC(C)=C(C(=O)OC(C)C)C1c1cccc([N+](=O)[O-])c1 (stereo unspecified) | – | -15.7% (inactive) | –
C[C@@H]1CCN(C(=O)CC#N)C[C@@H]1N(C)c1ncnc2[nH]ccc12 | inactive | – | –
CC(C)c1nc(N(C)S(C)(=O)=O)nc(-c2ccc(F)cc2)c1/C=C/[C@@H](O)C[C@@H](O)CC(=O)O | – | -0.211% (inactive) | –
CC(Cc1ccc(O)c(O)c1)C(C)Cc1ccc(O)c(O)c1 (stereo unspecified) | 11.2 µM (active) | – | –
Nc1ncnc2c1ncn2[C@@H]1O[C@H](COP(=O)(O)OP(=O)(O)OP(=O)(O)O)[C@@H](O)[C@H]1O | – | 0.0913% [at 0.409 µM] (inactive) | –
Cc1cc(C(=O)NNCc2ccccc2)no1 | – | – | inactive [at 100 µM]
CCCCCCCCCCCCCC[n+]1ccc(C)cc1 | – | -12.9% (inactive) | –
CC(C)C(=O)OCC(=O)[C@@]12O[C@H](C3CCCCC3)O[C@@H]1C[C@H]1[C@@H]3CCC4=CC(=O)C=C[C@]4(C)[C@H]3[C@@H](O)C[C@@]12C | – | – | inactive
COC(=O)CCC(=O)CN | – | – | inactive
N#CC1C(=O)Nc2scc(-c3ccc(-c4ccccc4O)cc3)c2C1=O (stereo unspecified) | – | -8.08% (inactive) | –
